Assay results from PubChem BioAssay (NCI).
This is part of a sample that, as a whole, favours compounds with a hit. Of some 79,000 tested, about 15% had one in any assay. Unmarked numbers belong to inactive results. Calls of active or inactive are those of the source. Rule as the data show it: active = growth inhibition above about 70%; inactive = the rest.

Columns and labels:
[1] = NCI Yeast Anticancer Drug Screen. Data for the rad50 strain (AID 155);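 also: 0% = growth of vehicle-only cultures of the same strain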; conditions: S. cerevisiae rad50 strain growth inhibition, active compounds read high
In short: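 Inhibition values express reduced yeast growth in compound-treated cultures relative to vehicle-treated controls.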

[2] = NCI Yeast Anticancer Drug Screen. Data for the mec2-1 strain (AID 157); conditions: S. cerevisiae mec2-1 strain, active compounds read high
In short: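 Using mec2-1 yeast: add compound, measure growth, express inhibition versus vehicle-treated cultures.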

[3] = NCI Yeast Anticancer Drug Screen. Data for the sgs1 mgt1 strain (AID 161);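 also: 0% = growth of cultures given vehicle only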; conditions: S. cerevisiae sgs1 mgt1 strain, active compounds read high
In short: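 Compounds are added to genetically altered yeast, and growth is compared with cultures given vehicle alone to give percent inhibition.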

[4] = NCI Yeast Anticancer Drug Screen. Data for the cln2 rad14 strain (AID 165);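 also: 0% = growth equal to vehicle treated cultures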; conditions: S. cerevisiae cln2 rad14 strain, active compounds read high
In short: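 Yeast strain cln2 rad14, bearing defects in cell cycle control and DNA repair, serves as the test system; values reflect growth inhibition compared with vehicle.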

[5] = NCI Yeast Anticancer Drug Screen. Data for the bub3 strain (AID 167); conditions: S. cerevisiae bub3 mutant strain, active compounds read high
In short: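 Steps: expose the mutant yeast strain to compound; grow alongside vehicle-treated cultures; measure growth; express inhibition against the vehicle cultures.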

[6] = NCI Yeast Anticancer Drug Screen. Data for the mlh1 rad18 strain (AID 175); conditions: S. cerevisiae mlh1 rad18 strain growth inhibition, active compounds read high
In short: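 Steps: expose repair-defective yeast to compound; measure growth; express inhibition against vehicle-treated controls.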

[7] = at 5.0 µM (retest, dose inferred, filed as 0.5)
[8] = at 50.0 µM (retest, dose inferred, filed as 5.0)

| Compound | growth inhibition [1, 7] | growth inhibition [1, 8] | growth inhibition ([1]; at 50.0 µM) | growth inhibition [2, 7] | growth inhibition [2, 8] | growth inhibition ([2]; at 50.0 µM) | growth inhibition [3, 7] | growth inhibition [3, 8] | growth inhibition ([3]; at 50.0 µM) | growth inhibition [4, 7] | growth inhibition [4, 8] | growth inhibition ([4]; at 50.0 µM) | growth inhibition [5, 7] | growth inhibition [5, 8] | growth inhibition ([5]; at 50.0 µM) | growth inhibition [6, 7] | growth inhibition [6, 8] | growth inhibition ([6]; at 50.0 µM) |
| --- | --- | --- | --- | --- | --- | --- | --- | --- | --- | --- | --- | --- | --- | --- | --- | --- | --- | --- |
| O=C1C=CC(=O)N1c1ccc(-c2ccc(N3C(=O)C=CC3=O)cc2)cc1 | 41% | 68% | 48.3% | 56% | 87% (active) | 35.6% | 60% | 82% (active) | 60.6% | 18% | 57% | 27.1% | 33% | 80% (active) | 46% | 58% | 79% (active) | 57.5% |
| O=C1CCC(c2ccccc2)=NN1c1nc2ccccc2s1 | 5% | 90% (active) | 98.3% (active) | -3% | 79% (active) | 99.2% (active) | 0% | 85% (active) | 99.2% (active) | -3% | 83% (active) | 99% (active) | -6% | 95% (active) | 99.3% (active) | 4% | 93% (active) | 99.5% (active) |
| O=C(N/N=C/c1ccccc1[O-])c1ccccc1O.O=C(N/N=C/c1ccccc1[O-])c1ccccc1O.[Mn+2] | 48% | 99% (active) | 99.2% (active) | 39% | 98% (active) | 99.8% (active) | 63% | 100% (active) | 97.7% (active) | 28% | 99% (active) | 99% (active) | 48% | 99% (active) | 99.6% (active) | 40% | 99% (active) | 97.8% (active) |
| COc1cc(CC#N)c(NC(C)=O)cc1OC | 0% | -4% | -2.3% | -41% | -3% | 28.6% | 0% | -2% | -8.45% | 1% | -2% | 41% | -7% | -7% | 6.05% | -1% | -3% | 9.1% |
| COc1cccc(-c2cc(=O)c3c(C)ccnc3[nH]2)c1 | 8% | 8% | 80.5% (active) | 4% | 4% | 49.8% | 15% | 15% | 70.8% (active) | -4% | -4% | 30% | -9% | -9% | 68% | 14% | 14% | 61.8% |
| CN(C)C(C)(C)CCNc1c2ccccc2nc2cccc([N+](=O)[O-])c12 | 96% (active) | 97% (active) | 96% (active) | 98% (active) | 100% (active) | 94.6% (active) | 98% (active) | 99% (active) | 96.7% (active) | 98% (active) | 99% (active) | 94.5% (active) | 96% (active) | 99% (active) | 97.2% (active) | 98% (active) | 100% (active) | 98% (active) |
| O=C(NNc1ccccc1)c1ccc([N+](=O)[O-])cc1 | 31% | 95% (active) | 99% (active) | 10% | 96% (active) | 99.2% (active) | 34% | 97% (active) | 99% (active) | 20% | 96% (active) | 92% (active) | 25% | 96% (active) | 99.6% (active) | 32% | 97% (active) | 98.7% (active) |
| CCCCCCCCCCCCCCNC(=O)CCC(NC(=O)c1ccc(N(C)Cc2cnc3nc(N)nc(N)c3n2)cc1)C(=O)NCCCCCCCCCCCCCC (configuration not stated) | 28% | 94% (active) | 64.9% | 22% | 96% (active) | 84.7% (active) | 19% | 93% (active) | 86.3% (active) | 3% | 77% (active) | 45.1% | 24% | 93% (active) | 68.7% | 24% | 91% (active) | 20.8% |
| CC(C)c1cc2c(cc1O)C[C@@]1(O)CCCC(C)(C)C1CC2 (some centres not stated) | 8% | 97% (active) | 90.6% (active) | 3% | 97% (active) | 92.3% (active) | 3% | 92% (active) | 91.2% (active) | -16% | 96% (active) | 90% (active) | 7% | 96% (active) | 91.2% (active) | 10% | 95% (active) | 90.2% (active) |
| O=C1OC(c2ccccc2)=N/C1=C\c1ccc(Oc2ccc(Cl)c(Cl)c2)cc1 | 8% | 8% | 69.4% | 14% | 14% | 61.5% | 0% | 0% | 74.8% (active) | -2% | -2% | 46% | -1% | -1% | 69.7% | -4% | -4% | 52.4% |
| N#CC(C(=O)C(=O)NC1C2CC3CC(C2)CC1C3)c1c(Cl)cccc1Cl (configuration not stated) | 1% | 7% | 31.7% | -4% | -32% | 19.8% | -1% | 3% | 21.2% | 3% | 5% | 28.6% | -1% | 5% | 0.45% | -1% | 5% | 30.6% |
| O=C1CCCCCCC2=C1C(Sc1ccccc1)CC2 (configuration not stated) | -27% | 34% | 78.8% (active) | -6% | 25% | 52.4% | -16% | 35% | 75.2% (active) | 13% | 28% | 45.6% | 3% | 69% | 60.1% | -13% | 80% (active) | 54.1% |
| O=C(C#CC(=O)[O][Sn]([c]1ccccc1)([c]1ccccc1)[c]1ccccc1)[O][Sn]([c]1ccccc1)([c]1ccccc1)[c]1ccccc1 | 99% (active) | 99% (active) | 99.1% (active) | 100% (active) | 99% (active) | 99.5% (active) | 100% (active) | 99% (active) | 99.5% (active) | 99% (active) | 99% (active) | 98.4% (active) | 99% (active) | 99% (active) | 99% (active) | 99% (active) | 99% (active) | 99.2% (active) |
| O=C(NCCCCCN1CCC2(CCCCC2)CC1)C(c1ccccc1)C1CCCCC1 (configuration not stated) | -1% | 99% (active) | 99.6% (active) | -12% | 98% (active) | 99.6% (active) | 0% | 97% (active) | 99.7% (active) | 5% | 99% (active) | 99.2% (active) | -15% | 100% (active) | 99.6% (active) | 0% | 99% (active) | 99.7% (active) |
| CCC[N+]1=C(/C=C/c2ccc3cccnc3c2O)C(C)(C)c2ccccc21 | 0% | 98% (active) | 98.8% (active) | 0% | 98% (active) | 99% (active) | 10% | 98% (active) | 54% | -15% | 98% (active) | 98.9% (active) | 4% | 98% (active) | 98.8% (active) | 25% | 98% (active) | 97.8% (active) |
| O=S(Nc1ccccc1Br)c1ccccc1 (configuration not stated) | -4% | 10% | 22.2% | -2% | 16% | 24.1% | -3% | 21% | 59.2% | 1% | 12% | -3.25% | -4% | 34% | 16.9% | -4% | 45% | 44.8% |
| O=C(COC(=O)C(c1ccccc1)c1ccccc1)c1ccc(Br)cc1 | -2% | 28% | 45.9% | -1% | 23% | 11% | 0% | 35% | -4.25% | -5% | 28% | 11.1% | 10% | 62% | 88% (active) | -1% | 27% | 20.9% |
| CCCC(=O)C1=C(O)C(Cc2c(O)c(C)c(O)c(C(=O)CCC)c2O)=C(O)C(C)(C)C1=O | -1% | 52% | 98.2% (active) | 4% | 34% | 92.9% (active) | 6% | 56% | 98.5% (active) | -4% | 83% (active) | 99.1% (active) | -1% | 92% (active) | 98.3% (active) | 7% | 66% | 99% (active) |
| O=[N+]([O-])c1ccc(Sc2ccc([N+](=O)[O-])o2)o1 | 93% (active) | 99% (active) | 99.2% (active) | 94% (active) | 100% (active) | 99.5% (active) | 97% (active) | 100% (active) | 99.4% (active) | 71% (active) | 99% (active) | 99.2% (active) | 96% (active) | 99% (active) | 99.5% (active) | 98% (active) | 99% (active) | 99.1% (active) |
